Screening data (PubChem)
This is a sample that favours compounds with a hit; in the whole collection about 2.4% have one here.
CRFR2-BP antag = antagonists of CRF-binding protein/CRF-R2 receptor complex | HEK293 CRF-R2/CRF-BP, CRF-induced calcium fluorescence | inhibition, % at 11.8 µM | actives 0.59% (n = 350,000) | AID 588475;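 active = inhibition of the ligand-induced calcium signal above about 50% at the single tested concentration, limit read from the data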
ANO1 block = blocks the mouse calcium-activated chloride channel TMEM16A. Q8BHY3. actives 1.2% (n = 310,000). HEK293 TMEM16A/YFP iodide influx fluorescence, ionomycin. normalized B-score (activity score, 25-100; higher = stronger inhibition) at 10 µM;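 active = ratio plate-corrected score three or more library SD toward inhibition, starting fluorescence score within five deviations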;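 note: score derived from kinetic fluorescence span divided by baseline fluorescence per well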
Target sequence (Q8BHY3 whole entry, looked up): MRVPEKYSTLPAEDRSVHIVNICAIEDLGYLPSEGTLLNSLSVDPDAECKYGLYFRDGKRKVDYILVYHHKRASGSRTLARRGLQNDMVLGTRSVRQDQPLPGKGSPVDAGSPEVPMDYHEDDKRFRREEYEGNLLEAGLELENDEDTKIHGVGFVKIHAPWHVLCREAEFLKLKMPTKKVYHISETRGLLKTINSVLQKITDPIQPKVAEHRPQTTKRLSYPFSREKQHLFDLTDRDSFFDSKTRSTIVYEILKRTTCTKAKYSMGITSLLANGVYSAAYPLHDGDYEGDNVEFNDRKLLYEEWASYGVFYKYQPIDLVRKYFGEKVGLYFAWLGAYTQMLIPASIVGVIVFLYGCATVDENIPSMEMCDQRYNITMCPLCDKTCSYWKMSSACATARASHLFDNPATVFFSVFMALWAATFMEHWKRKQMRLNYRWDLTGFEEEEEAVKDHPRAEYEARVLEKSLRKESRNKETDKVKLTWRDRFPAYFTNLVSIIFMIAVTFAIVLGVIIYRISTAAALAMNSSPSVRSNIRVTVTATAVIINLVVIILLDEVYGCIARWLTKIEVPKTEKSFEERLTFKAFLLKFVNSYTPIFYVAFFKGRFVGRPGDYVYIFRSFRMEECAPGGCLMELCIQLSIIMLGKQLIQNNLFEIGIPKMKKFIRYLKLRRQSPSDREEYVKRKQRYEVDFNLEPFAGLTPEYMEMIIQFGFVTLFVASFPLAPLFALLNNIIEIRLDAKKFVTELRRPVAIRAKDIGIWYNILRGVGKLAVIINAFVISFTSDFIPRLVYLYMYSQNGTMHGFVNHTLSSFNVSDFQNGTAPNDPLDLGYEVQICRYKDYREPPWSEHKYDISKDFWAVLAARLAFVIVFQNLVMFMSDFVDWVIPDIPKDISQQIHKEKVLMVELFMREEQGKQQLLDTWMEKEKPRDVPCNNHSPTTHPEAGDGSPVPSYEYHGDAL
Cardiac RTF inh = cardiac RTF calcium desensitization | IANBD-labeled cardiac RTF, Ca2+ fluorescence | AID 493244 | actives 0.12% (n = 340,000) | inhibition, % at 7.15 µM | P19429+P45379;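 active = inhibition above the mean inhibition of all tested compounds plus 3 SD, cut at about 17% in these data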;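 note: assay run at fixed EC70 calcium of 1.6 mM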
CRFR2-BP ag = CRF-BP/CRF-R2 complex agonism; HEK293 CRF-R2/CRF-BP, calcium dye fluorescence (FLIPR); percent of saturating CRF peptide response; activation, % at 13.2 µM; actives 0.46% (n = 350,000); AID 588473;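 active = activation of at least 50%, plus an integration ratio under a set limit after plate pattern correction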;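 note: plate controls were neutral control wells without compound for no effect and CRF at EC100 for full effect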
ANO1 activ = mouse TMEM16A channel activation, primary screen; actives 0.3% (n = 340,000); HEK293 TMEM16A/YFP-H148Q/I152L, iodide quench fluorescence; stronger effect = lower value; Q8BHY3; AID 623877; B-score at 10 µM;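 active = fluorescence-ratio B-score plate-corrected deviation score at least 3 library SD below zero, with starting fluorescence score within 5 deviations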;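 note: channel opened by trigger with iodide after compound preincubation; score built on the fluorescence ratio of max minus min over baseline; more negative score means more quench and so TMEM16A activation or potentiation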
RTF Ca sens act = cardiac RTF calcium sensitization; P19429+P45379; IANBD-labeled TnC RTF fluorescence at EC20 calcium; 0% EC20 calcium, 100% full calcium; activation, % at 7.2 µM; actives 0.24% (n = 340,000);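 active = activation above the mean over all tested compounds plus 3 SD, cut at about 30% in these data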;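 note: rise in fluorescence read as greater calcium sensitivity of cardiac thin filaments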
TMEM16A reconf = reconfirmed blocker of mouse TMEM16A calcium-activated chloride channel | AID 652189 | inhibition, % at 10 µM | shares compounds with ANO1 block | HEK293 TMEM16A/YFP-H148Q, iodide quench fluorescence; ionomycin added to raise cell calcium | actives 39% (n = 2,300);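 active = mean duplicate percent inhibition, scaled so buffer wells are 0 and the reference blocker 100, over three buffer SD above buffer mean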
HEK293 Ca mobil = counter-screen for TMEM16A inhibitors: effect on calcium mobilization; shares compounds with ANO1 block; TMEM16A/YFP HEK293, Fluo4 calcium mobilization; calcium response (% of ionomycin), % at 10 µM; actives 2% (n = 2,300);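 active = duplicate-averaged calcium signal over 20% of the ionomycin maximum, relative to buffer baseline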;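 note: each well's signal is peak minus trough fluorescence divided by its pre-addition baseline; 0% = buffer wells and 100% = ionomycin wells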
YFP-HEK293 quench = acts in parental YFP-HEK293 cells lacking TMEM16A, counter-screen. shares compounds with ANO1 block. 2,300 tested, under 10 active. iodide YFP quench, ionomycin. YFP ratio F(max-min)/F0 at 10 µM. AID 652233;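 active = yellow fluorescent protein signal ratio exceeding the buffer control mean by over 5 SD of those controls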;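 note: ratio is mean of duplicate wells from kinetic YFP trace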
ClC-1 inh = rat ClC-1 inhibition, TMEM16A specificity screen; shares compounds with ANO1 block; CHO ClC-1-YFP, iodide influx fluorescence quench; iodide control reads 0, buffer control 100; ratio percent, % at 10 µM; 2,300 tested, under 10 active;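 active = duplicate-mean ratio percent above the mean of iodide-only control wells, which defines zero, plus 5 of their SD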;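 note: higher percent means stronger block of ClC-1 iodide influx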
* hit, by the source's call; i = inactive; . = not tested or not shown.

SMILES | CRFR2-BP antag | ANO1 block | Cardiac RTF inh | CRFR2-BP ag | ANO1 activ | RTF Ca sens act | TMEM16A reconf | HEK293 Ca mobil | YFP-HEK293 quench | ClC-1 inh
CCOC(=O)Cc1csc(SCC(=O)Nc2cccc(Cl)c2)n1 | -2 | 100* | -2 | -3 | i | 2 | 26%* | i | -0.92 | -17
O=S(=O)(c1ccc2c(c1)OCCO2)N1CCN(c2ncnc3sccc23)CC1 | 23 | 25* | . | 0 | i | . | 17%* | i | -1.1 | -19
CSc1ccc(C(=O)C2CCCN(C(=O)CCn3cncn3)C2)cc1 (configuration not stated) | -15 | i | 3 | 0 | i | -4 | . | . | . | .
O=C(CCNS(=O)(=O)c1ccc(OC(F)(F)F)cc1)N1CCN(C/C=C/c2ccccc2)CC1 | -12 | 25* | 4 | 0 | i | -3 | i | i | -1.1 | -4
CC(C)c1nc(N2CCN(C(=O)c3ccco3)CC2)c(C#N)c2c1COC(C)(C)C2 | 11 | i | -1 | -1 | i | -2 | . | . | . | .
COC(=O)c1ccc2nc(Nc3nc4ccc(F)cc4s3)sc2c1 | -18 | i | 6 | -1 | i | 0 | . | . | . | .
O=C(CCN1CCOCC1)Nc1ccccc1 | 1 | 100* | -6 | -1 | i | 6 | i | i | -1 | -1
CC(=O)Nc1ccc(C(=O)Nc2ccc3c(c2)OCO3)cc1 | 17 | i | -9 | -2 | i | 1 | . | . | . | .
CCOC(=O)c1nnn(-c2nonc2-n2cccc2)c1CN1CCCCC1 | 6 | 100* | -3 | 1 | -6.9* | -3 | i | i | -1.1 | -14
CC(C)CCN1C(=O)c2ccc(C(=O)Nc3ccccc3C(=O)O)cc2C1=O | 8 | 25* | -7 | -1 | i | 1 | i | i | -1.1 | -9
Cc1ccc(NC(=O)C(C)NS(=O)(=O)c2ccc(F)cc2)cc1C (configuration not stated) | -1 | 25* | 1 | 0 | i | 0 | i | i | -1.3 | -16
CN(CCCC1CCCC1)C(=O)CC1C(=O)NCCN1Cc1ccc(F)cc1 (configuration not stated) | -13 | i | 4 | -1 | i | -1 | . | . | . | .
COc1ccc(C(=O)Nc2ccnn2C2CCN(C(=O)CCC(F)(F)F)CC2)cc1 | -4 | i | -4 | -1 | i | -1 | . | . | . | .
Cc1cc(=O)oc2cc(OCC(=O)OCC(=O)N(C)C3CCS(=O)(=O)C3)ccc12 (configuration not stated) | 5 | i | -11 | 1 | i | 4 | i | i | -1.1 | -22
CCOC(=O)c1cc(NC(=O)Nc2ccc(OC)c(OC)c2)c(C)nc1C | -5 | 100* | -1 | 1 | i | 0 | i | i | -1.2 | -12
CCOC(=O)c1ccccc1NC(=O)CSc1nnnn1C1CCCCC1 | 14 | 100* | 3 | -1 | i | 8 | i | i | -0.96 | -2
Fc1ccc(CCNC(=S)Nc2ccc(F)c(Cl)c2)cc1 | -5 | 100* | -4 | 5 | -4.7* | -3 | 37%* | i | -1.1 | -14
CN(C)c1ccc(NC(=O)CN2C(=O)c3ccccc3C2=O)cc1 | 4 | i | 3 | -1 | i | -2 | . | . | . | .
Cc1ccc(OCC(=O)NCCc2c[nH]c3ccccc23)cc1 | 4 | i | -6 | 0 | i | 0 | . | . | . | .
CCCc1ccc(C(=O)NC(=O)c2ccccc2O)cc1 | 27 | 100* | -6 | 51* | i | 7 | 34%* | 22%* | -0.73 | -5
CCOc1ccc([C@@H]2CC=C(C(=O)O)[C@H](c3ccc(F)cc3)N2S(=O)(=O)c2ccc(C)cc2)cc1 | 4 | i | -4 | -1 | i | 4 | . | . | . | .
N#Cc1ccsc1NC(=O)CSc1ncnc2ccccc12 | -2 | 100* | -5 | -2 | i | -1 | i | i | -1.2 | -2
COc1ccc(NC(=O)c2csc(Cc3ccccc3)n2)cc1 | 16 | 25* | -3 | 0 | i | 0 | i | i | -1.1 | -4
OCC1(Cc2ccc(Cl)cc2)CCN(Cc2ccc(Oc3ncccn3)cc2)CC1 | -49 | i | . | 8 | i | . | . | . | . | .
CN(C)S(=O)(=O)c1cccc(COC(=O)c2cnccn2)c1 | -6 | i | -8 | 0 | i | -2 | . | . | . | .
SMILES | CRFR2-BP antag | ANO1 block | Cardiac RTF inh | CRFR2-BP ag | ANO1 activ | RTF Ca sens act | TMEM16A reconf | HEK293 Ca mobil | YFP-HEK293 quench | ClC-1 inh
Cc1nn(CC(=O)N(C)c2c(N)n(Cc3ccccc3)c(=O)[nH]c2=O)c(C)c1[N+](=O)[O-] | -5 | . | -2 | 2 | i | -4 | . | . | . | .
CCOC(=O)C(CSCC(=O)c1ccc(Cl)cc1)NC(=O)OC(C)(C)C (configuration not stated) | 12 | 100* | 2 | -1 | i | -2 | i | i | -1 | -4
CC(C)Cc1cc(C(=O)Nc2cccnc2)no1 | 5 | i | -6 | 2 | i | -2 | . | . | . | .
CSc1nsc(SCC(=O)Nc2ccccc2)n1 | 1 | i | 3 | 0 | i | -6 | . | . | . | .
COc1ccc(C(=O)Nc2cc(C(F)(F)F)ccc2-n2cncn2)cc1 | -25 | i | 7 | 4 | i | -8 | . | . | . | .
Cc1ccccc1OCc1nc(-c2ccc(NC(=O)c3ccco3)cc2)no1 | 7 | 25* | -2 | 2 | i | -4 | i | i | -1 | -10
CCn1nc(NS(=O)(=O)c2ccccc2[N+](=O)[O-])c2cc3cccc(C)c3nc21 | 9 | i | 1 | 0 | i | -3 | . | . | . | .
Cc1ccc(NC(=O)c2ccc(CN3CCc4ccccc4C3)cc2)cc1 | -29 | 25* | -12 | 10 | i | -1 | i | i | -0.89 | 0
COc1ccc(NC(=O)CNC(=O)C2CCCCC2)cc1 | -26 | i | -1 | 0 | i | -1 | . | . | . | .
OCC1(Cc2ccccc2)CCN(Cc2cnc(-c3ccc(Cl)cc3)nc2)CC1 | -38 | i | 0 | 4 | i | 7 | i | i | -1.1 | -4
Cn1ncc(Br)c1C(=O)NC1C2CC3CC(C2)CC1C3 (configuration not stated) | -7 | i | -2 | 1 | i | 11 | . | . | . | .
